# Measurements reported in ChEMBL document CHEMBL3988442, “University of Dundee, Small-Polar-MMV Screening Library” (2021).
# Among all 48,000 compounds or so, about 13,000 (27%) showed an effect of 50% or more. The list shows a part of the results.
# Test system: Wolbachia pipientis
# Assay: Anti-Wolbachia Cell-Based Screen
# Format: functional
# Parameters: scale not given: in the data most compounds retested in dose-response had high values
# Settings: 5 µM
row,SMILES,Percent Effect [%]
1,Cc1cc(C)nc(NCc2cc3n(n2)CCCN(C(=O)C2CCC2)C3)n1,104.2
2,COc1cccc(-c2noc(C3CCN(Cc4ccncc4)C3)n2)c1 (stereo not drawn),126.2
3,CCc1cc(CNC(=O)NCc2ccc(N3CCCCC3)cc2)on1,-23.7
4,C=C(C)CN1CCC(NC(=O)Nc2cc(C(N)=O)ccc2OC)CC1,-10.13
5,FC(F)(F)C1CCCn2c(CNCc3ccco3)nnc21 (stereo not drawn),4.38
6,Cc1noc(C)c1CN(C)C(=O)CCOc1ccc(Cl)cc1,13.27
7,O=C(NCc1ccc(Br)cc1)NCC1CCOC1 (stereo not drawn),-13.61
8,OC1(CN2CCCC2)COCCN(c2ncnc3[nH]cnc23)C1 (stereo not drawn),9.273
9,Cc1nc2c(C#N)cnn2c(C)c1CCC(=O)N(C)C(C)C(C)C (stereo not drawn),7.938
10,O=C(c1cccnc1)N1C[C@@H]2CN(CCN3CCCC3)C(=O)[C@@H]2C1,-1.372
11,CC1CN(CC(=O)Nc2nncs2)CCN1Cc1nccn1C (stereo not drawn),-11.48
12,Cc1cc(C2CCCN2Cc2cc(-c3ccco3)on2)on1 (stereo not drawn),-89.63
13,O=C(O)C(F)(F)F.c1cnc(N2CCO[C@H]3CN(CC4CCC4)C[C@H]32)cn1,107.5
14,CN(CCc1ccccn1)S(=O)(=O)N1CCCC1c1ccco1 (stereo not drawn),10.93
15,CC(=O)N[C@@H]1Cc2ccccc2[C@H]1Nc1nnc(C2CC2)o1,-5.354
16,O=C(c1ccc(Cn2cccc2)cc1)N1CCN(CCO)CC1,94.5
17,N#Cc1cccc(N2CCCC3(CN(C(=O)[C@H]4CCCO4)CCO3)C2)c1 (stereo partly drawn),-7.794
18,O=C(O)C(F)(F)F.c1cncc(N2CCCn3nnc(COCC4CC4)c3C2)c1,122.7
19,c1ccc(CCc2noc(CN3CCC(N4CCSCC4)CC3)n2)cc1,-3.456
20,CC(C)N1CC(C(=O)NCc2ccc(S(=O)(=O)N(C)C)cc2)CC1=O (stereo not drawn),136.1
21,Cc1cccnc1CNc1cc(N2CCCC2CO)ncn1 (stereo not drawn),-0.7119
22,Cc1ccccc1CCC1CCCN(Cc2nnc(-c3ccco3)o2)C1 (stereo not drawn),85.71
23,CC(C(=O)NC(C)(C)C)S(=O)(=O)Cc1noc(C(C)(C)C)n1 (stereo not drawn),3.309
24,CN(C)c1ccc(C(=O)NCC2(O)CCOCC2)cc1,-16.02
25,COc1ccc2c(ccn2CC(=O)N2CCCC2c2cnn(C)c2)c1 (stereo not drawn),0.9225

row,SMILES,Percent Effect [%]
1,C/C(NC(=O)c1cccs1)=C1\C(=O)C[C@@H]2[C@H]1C2(C)C,112.6
2,O=C([C@H]1CCCO1)N1CCC2(CC1)Cc1ccccc1CNC2=O,-31.67
3,CCc1ccc2nc(C)cc(C(=O)N[C@@H]3CCCNC3)c2c1,-27.02
4,Cc1nc2sccn2c1C(=O)N1CCn2nc(C(=O)NC3CC3)cc2C1,8.039
5,COc1cccc(CN(C(=O)NC2CC2)C2CCC(O)CC2)c1 (stereo not drawn),4.411
6,Brc1ccc2[nH]c3c(c2c1)CCCC3c1nn[nH]n1 (stereo not drawn),153.1
7,COCc1noc(C2(c3ccc(Cl)cc3)CCOCC2)n1,0.3658
8,CC(C)c1noc(CN(C)C(=O)C2COc3ccccc3C2)n1 (stereo not drawn),-21.45
9,O=C(CNc1ccc(OC2CCOC2)cc1)NCc1ccc(F)cc1 (stereo not drawn),77.11
10,CCc1nc(CC(=O)N2CCC(C(=O)N3CCCC3)CC2)cs1,-3.887
11,O=C(NCc1cnc2n1CCN(Cc1ccoc1)C2)c1ccno1.O=C(O)C(F)(F)F,0.5733
12,CCC(CO)N(Cc1ccccn1)C(=O)c1cccc(C#N)c1 (stereo not drawn),-13.95
13,Cc1csc(CN2CCC(C(=O)O)(n3ccc(-c4ccco4)n3)CC2)n1,105
14,CCN1CCN(CC(O)c2ccc(Br)cc2)CC1 (stereo not drawn),16.45
15,Cc1nnc(CN(Cc2ccc3c(c2)OCO3)C2CCCCC2)o1,129.8
16,Cc1cccc(NC(=O)c2ccc(OCc3nnnn3C)cc2)n1,107.3
17,COc1ccc(-c2nc3c([nH]2)CCNC3C(=O)O)c2ccccc12 (stereo not drawn),-1.412
18,Cc1cc(C)c(CNC(=O)NCC(O)COc2ccccc2)c(=O)[nH]1 (stereo not drawn),-7.857
19,CCc1n[nH]c(C2CN(C(=O)c3ccc4c(c3)COC4)CCO2)n1 (stereo not drawn),136
20,Cc1nc(C)n(CC2CCCN(CCOc3cccc(C#N)c3)C2)n1 (stereo not drawn),-2.683
21,Cc1ccc(N2CC[C@H]3OCC[C@@]3(C(=O)NCC3CC3)C2)nn1,112.3
22,CCn1nc2c(cc1=O)CN(CC(=O)Nc1nnc(C)s1)CC2,120.7
23,Cc1noc(C)c1C(=O)N(C)C(C)c1cccnc1 (stereo not drawn),4.505
24,CC(O)CN1CCN(C(=O)c2ccc(Cn3cccn3)cc2)CC1 (stereo not drawn),3.707
25,O=C(O)C(F)(F)F.O=C(O)C(F)(F)F.O=C(O)C(F)(F)F.c1cc(CN2CCOCC3(C2)CN(Cc2nccs2)CCO3)ccn1 (stereo not drawn),-17.66

row,SMILES,Percent Effect [%]
1,O=S(=O)(N1CCC(n2cccc2)CC1)N1CCCC1c1ccco1 (stereo not drawn),-32.64
2,CC(C)=CCn1ncc(N2CCCCC2)cc1=O,8.054
3,CC(C)NC1CCc2c(ccc(=O)n2CCN2CCCC2=O)C1.O=C(O)C(F)(F)F (stereo not drawn),-4.2
4,CCC(Nc1cccc(OC)c1)C(=O)N(CCO)Cc1nccs1 (stereo not drawn),-9.396
5,CCC(C)NC(=O)CS(=O)(=O)Cc1ccccc1Cl (stereo not drawn),-0.4939
6,CC(c1ccccc1)n1c(SCC(=O)O)nnc1-c1ccccc1Cl (stereo not drawn),9.035
7,O=C(CC1CCCO1)NCc1ccc(Br)cc1F (stereo not drawn),3.91
8,O=C(Cc1ccc2c(c1)OCO2)N1CCN(c2ccccc2Cl)C(=O)C1,2.346
9,c1csc(-c2cc(CN3CCN(c4cnccn4)CC3)no2)c1,-0.0676
10,Cn1cccc1C(=O)N1CCN(CC2CC2)c2ncccc2C1,-25.73
11,CSc1ccccc1CN1C[C@@H]2CC[C@H](C1)N(CC1CC1)C2=O,-21.61
12,COCc1nc(CN2CCN(c3ccc(OC)cc3)C(=O)C2C)no1 (stereo not drawn),94.02
13,O=C(c1cc(CC2(NCc3ccccc3)COC2)no1)N1CCCCC1,5.452
14,Cn1c(Cn2ccnc2)nnc1C1CCCN(C2CCCCC2)C1 (stereo not drawn),-3.14
15,Cc1cc(C)c(CNC(=O)NCc2nnc3n2CCCC3)c(=O)[nH]1,-2.933
16,CCc1nnc(CN(C)c2nc(C3CCCC3)nc3c2cnn3C)o1,-12.86
17,COc1ccc(C(C(=O)O)N2CCC(O)(c3cccnc3)CC2)cc1Cl (stereo not drawn),2.828
18,CC(C)c1cc(N[C@H](C(N)=O)C(C)C)n2nccc2n1,-22.97
19,O=C1CC2(CCN(C(=O)c3ccc4c(c3)CCCO4)C2)C(=O)N1 (stereo not drawn),-2.87
20,COC(=O)N1CCCC(NC(=O)NCc2ccc(C)nc2)C1 (stereo not drawn),12.17
21,CC(NCc1ccncc1)c1cc2c(cc1Br)OCCO2 (stereo not drawn),-11.71
22,CSc1ccc(CN(C(=O)c2cc(C)[nH]c(=O)c2)C2CC2)cc1,12.75
23,CC1CN(c2cc(CNCc3cccc4c3OCCO4)ccn2)CCO1 (stereo not drawn),-31.92
24,COC(=O)[C@@H]1C[C@H](NC(=O)Cn2c(=O)cc(C)c3ccccc32)CN1C,0.9939
25,Cc1nn(C)c(C)c1C(=O)N1CCN(C(=O)CCC2CCCCC2)CC1,-21.72

row,SMILES,Percent Effect [%]
1,c1ccc2[nH]c(C3CCN(Cc4nnc(C5CC5)o4)CC3)cc2c1,10.45
2,CCc1nccn1C1CCCN(C(=O)c2ccc3c(c2)OCO3)C1 (stereo not drawn),0.5679
3,O=C1CCCc2cc(-c3csc(CCN4CCOC4=O)n3)ccc2N1,2.984
4,Cc1ccc(CN2C[C@@H]3COC[C@H](NS(C)(=O)=O)[C@@H]3C2)o1.O=C(O)C(F)(F)F,6.614
5,CCNC(=O)NC(=O)CNC(C)(C)c1ccc2c(c1)OCCO2,126.2
6,CCOc1cccc(C(C)NCc2ccc(OC)c(OC)c2OC)c1 (stereo not drawn),2.292
7,CN(C)C(=O)N1CCC2(CC1)CCN(c1ncccn1)C2.O=C(O)C(F)(F)F,115.8
8,CCCSc1ncccc1C(=O)NCc1ccc(N(C)C)cc1,112.3
9,NCc1cc(NCC(c2ccccn2)N2CCOCC2)ncn1 (stereo not drawn),-3.716
10,CCCS(=O)(=O)N1CCC2(CCC(=O)N(CCc3ccccc3)C2)CC1,19.11
11,CC(NCC(=O)N1CCc2sccc2C1)c1ccccc1F (stereo not drawn),93.75
12,CN(C)C(=O)NC1COC2(CCN(Cc3ccc(Cl)c(F)c3)CC2)C1.O=C(O)C(F)(F)F (stereo not drawn),5.668
13,CC(=O)N1CCC(c2nn(C)c(=O)n2-c2ccccc2)CC1,-1.019
14,CNC(=O)CS(=O)(=O)NC1CCC(C)CC1 (stereo not drawn),97.23
15,CN(C)CC1(O)CCN(Cc2cnc3c(-c4ccccc4)cnn3c2)C1 (stereo not drawn),-5.196
16,Cc1ccc2c(c1)CCC21CCN(CCO)CC1,9.958
17,Cc1ncc(C(=O)N2CC(C(=O)N3CCCCCC3)C2)c(C)n1,132.1
18,N#Cc1cccc(NC2CC(=O)N(C3Cc4ccccc4C3)C2)n1 (stereo not drawn),5.834
19,CNc1nc(C2CCCN2)nc2c1CCN(S(=O)(=O)C1CCCCC1)C2.Cl (stereo not drawn),89.64
20,CCOc1ccc(NC(=O)c2[nH]c(C)cc2C)cc1CO,-6.246
21,COCCC(=O)N1CCN(CC2CC2)c2ccccc21,-5.529
22,O=C(c1cccn2ccnc12)N1CCCN(c2cccnn2)CC1,-3.729
23,Cc1ccccc1CNC(=O)c1ccccc1-n1cnc(CN)c1,128.9
